Common to all, as to test: NCI-60 one-dose screen, 48 h (100 = growth as untreated, 0 = no growth, -100 = all killed)
Common to all, as to settings: 10 µM unless noted

Assay [1] deals with DU-145 prostate.
Assay [2] concerns K-562 leukemia.
In assay [3] the test system is MALME-3M melanoma.
The test system of assay [4] is MDA-MB-231 breast.
Assay [5] deals with RXF 393 renal.
The test system of assay [6] is SF-268 CNS.
The subject of assay [7] is SF-295 CNS.
Assay [8] has as its system SF-539 CNS.
Assay [9] has as its system UACC-257 melanoma.
Assay [10] relates to M14 melanoma.
The test system of assay [11] is HCT-15 colon.
Assay [12] deals with HT29 colon.
The subject of assay [13] is SNB-75 CNS.
For assay [14], the system named is SNB-19 CNS.
The test system of assay [15] is U251 CNS.
For assay [16], the system named is PC-3 prostate.
Assay [17] concerns SK-MEL-5 melanoma.
In assay [18] the test system is UACC-62 melanoma.
Assay [19] concerns LOX IMVI melanoma.
The test system of assay [20] is SK-MEL-28 melanoma.

Compounds without any hit were thinned out: in the full panel of roughly 83,000, 20% have a hit.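 Each cell line was grown in a 96-well plate and treated with one concentration of compound for 48 hours. Values below 10 were considered active.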 Unmarked numbers belong to inactive results. Activity calls are given as the source filed them.

Drawing on PubChem BioAssay (NCI), this text covers growth for eight compounds.

As to `COc1ccc(-c2nnc3n(C)c(=O)c4ccccc4n23)cc1N`, the growth in [1] was 33.3%; in assay [2], 12.1%; in assay [3], 51.9%; in assay [4], 41%; in [5], -10.5% (active); in assay [6], 55.8%. Further, the growth was 10.7% in [7]; -5.87% (active) in [8]; 49.8% in [9]; 13.6% in [10]; 27.2% in assay [11]; 4.95% (active) in [12]. The growth was 7.89% (active) in assay [13]; 31.1% in assay [14]; 23.8% in [15]; 22.1% in assay [16]; 11.4% in [17]; 12.9% in assay [18]. Further, the growth is 37.5% in assay [19] and 53.6% in assay [20].

As for `O=C(NNc1nccc(Nc2ccc(S(=O)(=O)Nc3ccncc3)cc2)n1)c1ccccc1`, the growth is 105% in assay [1]; 107% in assay [2]; 103% in [3]; 90.9% in [4]; 109% in assay [5]; 95.3% in assay [6]. Besides, the growth was 104% in [7]; 115% in [8]; 107% in assay [9]; 91.9% in [10]; 107% in assay [11]; 94.4% in assay [12]. In addition, the growth in assay [13] is 99%; in [14], 109%; in assay [15], 99.6%; in [16], 100%; in [17], 102%; in assay [18] it was 101%. In addition, the growth in assay [19] is -40.5% (active); in assay [20] it was 106%.

On to `Cc1c(-c2nc3ccc(F)cc3c(=O)[nH]2)c2ccccc2n1C`, for which the growth in assay [1] is 53.6%; in [2] it was 15%; in assay [3], 48.4%; in [4], 57.8%; in [5], 14.3%; in assay [6], 54.1%. The growth is 15.1% in assay [7]; 23.8% in assay [8]; 55% in [9]; 18.2% in assay [10]; 22.9% in [11]; 10.7% in assay [12]. Moreover, the growth was -7.98% (active) in assay [13]; 29.2% in assay [14]; 27.6% in assay [15]; 47.1% in assay [16]; 36.2% in assay [17]; 19.6% in assay [18]. In addition, the growth is 34.5% in assay [19] and 52% in assay [20].

In the case of `Cc1cc(Cl)ccc1NC(=O)c1cc2ccccc2cc1O`, the growth in [1] is 31.1%; in assay [2], 9.93% (active); in assay [3] it was 7.3% (active); in assay [4], 23.7%; in [5], 28%; in assay [6] it was 30.8%. Moreover, the growth in [7] was 8.91% (active); in assay [8], 22.6%; in [9], -5.38% (active); in assay [10], 30.4%; in assay [11], 13.2%; in assay [12] it was 80.5%. Besides, the growth was 38.1% in assay [13]; 20% in assay [14]; -14% (active) in assay [15]; 0.952% (active) in assay [16]; 8.89% (active) in assay [17]; 19.1% in assay [18]. Besides, the growth in assay [19] was 28.9%; in assay [20], 41.6%.

In the case of `C[C@H](NC(=O)[C@@H](C)N)[C@H](Oc1ccc2c(cnn2-c2ccc(F)cc2)c1)c1ccc2c(c1)OCCO2`, the growth is 55.4% in [1]; -3.32% (active) in [2]; -24.7% (active) in [3]; 42.5% in assay [4]; 62% in [5]; 42.5% in assay [6]. For the same compound, the growth was 77% in assay [7]; 74% in assay [8]; 63.9% in assay [9]; -69.6% (active) in assay [10]; 34% in assay [11]; 2.47% (active) in assay [12]. Further, the growth in assay [13] was 61.6%; in assay [14] it was 65.9%; in [15], 34.7%; in assay [16], 44%; in [17], -70% (active); in [18], -22.3% (active). The results for the growth in [19] and in [20] were -67.3% (active) and -66.7% (active), respectively.

Regarding `O=C1c2c(c3c4ccccc4[nH]c3c3ccc4ccccc4c23)C(=O)N1CCN1CCCCC1`, the growth in assay [1] is 26.2%; in [2], -7.75% (active); in assay [3] it was 73.9%; in [4], 75.7%; in assay [5] it was 65.7%; in assay [6] it was 39.6%. Moreover, the growth is 30.4% in assay [7]; 46.3% in assay [8]; 85.4% in [9]; 30.2% in [10]; 25% in [11]; 11.8% in assay [12]. The growth in assay [13] is 52.6%; in [14], 42.4%; in assay [15], 10.8%; in assay [16] it was 53.3%; in [17] it was 55.4%; in [18], 42.8%. Also, the growth was 30.2% in [19] and 98.1% in [20].

For the compound `Fc1cc2c(cc1Cl)N(c1ncnc3ccc(-c4cnc5[nH]ncc5c4)cc13)CC2`, the growth in assay [1] was 56.2%; in assay [2] it was 77.5%; in assay [3], 77.3%; in assay [4], 52.7%; in assay [5] it was 38.5%; in assay [6], 57.3%. Further, the growth in assay [7] is 72.9%; in assay [8], 68.2%; in assay [9], 86.3%; in assay [10], 85.5%; in [11], 58.8%; in [12], 56.3%. Besides, the growth in [13] is 19.7%; in assay [14], 69.4%; in assay [15] it was 76.6%; in assay [16] it was 53.9%; in [17], 85.2%; in assay [18], 58.1%. Further, the growth was 47.2% in [19] and 83.4% in [20].

`Cn1cc(-c2nc(-c3c[nH]c4ccncc34)cs2)c2ccccc21`: the growth was 44% in [1]; -33.2% (active) in assay [2]; 54% in [3]; 25.2% in [4]; 70.8% in [5]; 77.3% in [6]. Also, the growth is 65.5% in assay [7]; 78.7% in assay [8]; 91.2% in [9]; -71.5% (active) in assay [10]; -21.6% (active) in [11]; 0.469% (active) in assay [12]. In addition, the growth in assay [13] was 91%; in assay [14] it was 88.4%; in assay [15] it was -43.8% (active); in assay [16], 61.5%; in [17], 55.2%; in assay [18], 94.6%. In addition, the growth in assay [19] was -78% (active); in assay [20] it was -79.8% (active).
